High-throughput results from PubChem BioAssay.
Shown is part of a subset that was picked to be rich in hits.
Lamin A splicing: modulators of lamin A splicing; HeLa LMNA splicing GFP/RFP minigene ratio, 48 h; Potency, µM (titrated, usually from 46.1 µM), for the others: top-dose ratio change, negative = inhibition, most hits filed as inhibitors; 200,000 compounds, 0.01% hits; active means well fitted inhibition curve with a large enough effect in the signal ratio, with a control signal flat, not every such curve was filed as active; inconclusive means small, poorly fitted or top-dose-only effect, or effect the other way, or a change in a side signal; the % refers to the signal ratio; further: potency means the concentration at half of the fitted maximal effect
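Read-out is the ratio of GFP to DsRed2 object intensity, acquired by 488 nm laser-scanning cytometry on HeLa lamin A-EGFP minigene reporter cells. Compound incubation 48 hrs at 37 °C in Opti-MEM with 2% FBS; DMSO 0.5% final.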
IMPase inh: membrane-permeable compound that blocks inositol monophosphatase; CHO-M1 cells, IP1 accumulation, HTRF TR-FRET ratio; inhibition (IP1 accumulation), % at 46.1 µM; 120,000 tested, under 10 active; AID 901; active means well fitted curve in the direction sought with a large enough effect in the signal ratio, not every such curve was filed as active; inconclusive means small, poorly fitted or top-dose-only effect, or a change in a side signal; inactive means no such curve, though single readings can be large or run the other way; the % refers to the signal ratio;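 further: cells stimulated with carbachol in lithium chloride buffer; plate controls were DMSO basal wells for no effect and reference inhibitor wells for full effect; higher means more IMPase inhibition seen as more IP1 and lower FRET ratio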
Target sequence (P97697 whole entry, looked up): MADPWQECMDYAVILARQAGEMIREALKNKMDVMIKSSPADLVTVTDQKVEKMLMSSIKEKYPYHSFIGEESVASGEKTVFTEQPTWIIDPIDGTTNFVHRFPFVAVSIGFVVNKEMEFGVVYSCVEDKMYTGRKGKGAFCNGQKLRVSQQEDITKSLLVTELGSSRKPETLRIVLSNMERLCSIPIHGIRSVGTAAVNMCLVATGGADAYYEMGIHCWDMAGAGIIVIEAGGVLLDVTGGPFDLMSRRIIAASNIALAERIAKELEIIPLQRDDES
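The IP-One HTRF competitive assay in carbachol-stimulated CHO-M1 cells quantifies cellular IP1. Compounds spanned up to 46 uM final, and activity is expressed as AC50 from concentration-response fits of the ratio and donor data.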
PNC inhibitor: perinucleolar compartment assembly inhibition; PC3M PTB-GFP, PNC prevalence imaging, 16 h; stronger effect = lower value; activity change (PNC), negative = inhibition, % at 10 µM; 140,000 compounds, 3.1% hits;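 active means readout at or below -70, meaning at least 70% loss of cells showing the perinucleolar compartment, a nuclear body marking cancer cells; inconclusive means readout between -30 and a set limit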;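 further: plate controls were DMSO wells for no effect and camptothecin positive control wells for full effect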
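Compounds are pinned in duplicate onto adhered PC3M cells stably expressing GFP-tagged PTB and incubated 16 h at 37 C. Cells are then fixed, nuclei stained with Hoechst, and PNC-positive cells counted.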
* hit, by the source's call; ? = inconclusive; nt = not tested or not shown; [ ] = another dose, or the depositor's remark. Unless noted, on the % scale 0 is the no-effect control and ±100 the full control effect.

SMILES	Lamin A splicing	IMPase inh	PNC inhibitor
CCOc1ccc(NC(=O)NCc2ccc3c(c2)CCN3C(C)=O)cc1	4%[46 µM]	nt	nt
CCOc1ccc(CNc2ccc(N3CCCC3)cc2)cc1	-10%	26	14
CCCCNC(=S)Nc1ccc2cn[nH]c2c1	-12%	nt	-84*
CCOc1cc(CNc2ccc(N3CCCC3)cc2)cc(Cl)c1OC	?	nt	-113*
O=C(COC(=O)c1ccco1)Nc1ccc2c(c1)OCO2	9%	5	21
COc1cccc(C(=O)Nc2nc3c(s2)CCCC3)c1	-5%[46 µM]	nt	nt
CCN(CC)C(=O)c1sc2c(c1C)c(=O)n(-c1ccc(C)c(C)c1)c(=O)n2CC(=O)Nc1ccc(OC)cc1OC	14%[46 µM]	nt	nt
CCOC(=O)C(NS(=O)(=O)c1ccc(Br)cc1)C(C)C (stereo not given)	6%	-4	13
CC(=O)Nc1ccc(S(=O)(=O)Nc2nnc(CC(C)(C)C)s2)cc1	11%[46 µM]	nt	nt
COc1ccc(NC(=O)CSc2nc3ccccc3n2Cc2cccc(OC)c2)cc1	9%[46 µM]	nt	nt
CCCCN(CC)S(=O)(=O)c1ccc(C(=O)N=c2sc3cc(NC(C)=O)ccc3n2C)cc1	-9%	-29	34
CCNc1cccc2c1C(=O)N(C)C2=O	9%	-4	-1
Cc1ccc(S(=O)(=O)Cc2ccc(C(=O)N3CCCC3)o2)cc1	-2%	4	-87*
CC(/C=N/NC(=O)c1c(Br)cnn1C)=C\c1ccccc1	3%	nt	?
C=CCn1c(-c2ccc(Cl)cc2)c[nH]c1=S	12%	1	-7
CCS(=O)(=O)c1nn2c(N)c(/C=C3/C=CC(=O)C(OC)=C3)c(=O)nc2s1	-17%	nt	-116*
CCOC(=O)Cc1ccc(NC(=O)N2CCOc3ccc(C)cc32)cc1	-22%[46 µM]	nt	nt
Cc1ccc(-c2nnc(SCC(=O)Nc3ccccc3N3CCOCC3)o2)cc1	7%	20	?
O=C(c1cccs1)N1CCCc2cc(NS(=O)(=O)c3ccc(F)cc3)ccc21	-3%[46 µM]	nt	nt
Cc1ccc(S(=O)(=O)N2CCOCC2)cc1NC(=O)CN1CCN(c2ccc(O)cc2)CC1	3%	nt	41
NC(=O)CC[C@H](NC(=O)OCc1ccccc1)C(=O)OCc1ccc(Cl)cc1	6%	nt	-93*
Cc1nc(C)c(C(=O)N/N=C/c2c[nH]c3ccccc23)s1	-11%	1	-87*
COc1ccccc1N1CCN(C(CNC(=O)C(=O)NCCc2ccccc2)c2cccnc2)CC1 (stereo not given)	-12%[46 µM]	nt	nt
CCOC(=O)CSc1nc2ccc(NC(=O)COc3ccccc3)cc2s1	19%[46 µM]	nt	nt
CC(C)(C)OC(=O)N/N=C/c1c[nH]c2ccccc12	-1%	nt	-109*
SMILES	Lamin A splicing	IMPase inh	PNC inhibitor
COc1ccc(OC)c2sc(NC(=O)CCSc3ccccc3)nc12	?	18	-88*
CCOc1ccc(CNC(=O)c2cc3oc4ccccc4c3n2C)cc1	?	-2	?
COc1ccc2c(c1)sc1nc(-c3ccccc3)cn12	?	0	-96*
CC(C)(C)OC(=O)N1CCC[C@H]1c1nnc(SCc2ccccc2Cl)o1	-8%	4	-114*
Cc1ccc2[nH]c(=O)c(CNC(C)(C)C)cc2c1	-10%	-2	-107*
Cc1nc(-n2nc(C)c(CCC(C)C)c2C)sc1C(=O)Nc1ccc(Cl)cc1	6%[46 µM]	nt	nt
O=C(Nc1ccccc1)c1ccc(NCCN2CCOCC2)c(S(=O)(=O)N2CCOCC2)c1	-6%	-4	16
O=c1cc(-c2ccccc2)nc2nc(-c3ccco3)[nH]n12	15%	3	-117*
Cc1ccccc1Nc1cccc2nonc12	-8%	nt	-99*
Cc1ccc(N2CC3=C(C2=O)C(c2ccccc2)NC(=O)N3C)cc1 (stereo not given)	3%	-2	-24
CN(C)CCCN(C(=O)c1sc2ccccc2c1Cl)c1nc2ccc(F)cc2s1	?	nt	-94*
COC(=O)c1ccsc1NC(=O)c1cccc(OC)c1	20%[46 µM]	nt	nt
CCCc1cc(=O)[nH]c(SCc2nc(-c3ccccc3)no2)n1	-12%[46 µM]	nt	nt
COc1ccccc1C1CC(=O)Nc2cc3c(cc21)OCCO3 (stereo not given)	?	3	-101*
CC(C)c1ccc(Nc2c(-c3ccsc3)nc3ccc(Cl)cn23)cc1	nt	6	nt
CN(C)C(=O)CCCCCCCCC(=O)N(C)C	-6%[46 µM]	nt	nt
O=C(O)CCSc1ccc2ccccc2n1	3%	?	11
Cc1cccc(OCc2ccc(-c3nc(C#N)c(NCc4cccnc4)o3)o2)c1	-13%[46 µM]	nt	nt
Cc1nc(S(=O)(=O)N2CCN(c3ccccc3F)CC2)cn1C	13%[46 µM]	nt	nt
CC(=O)/C(C#N)=C1\NC(=O)C(Cc2ccc(C)c(C)c2)S1 (stereo not given)	?	17	-108*
O=C(NN1C(=O)C2C3C=CC(C3)[C@H]2C1=O)c1cccnc1 (stereo not given in full)	-14%	3	-98*
O=C(CSc1nc2c([nH]c3ccccc32)c(=O)n1-c1ccc(F)cc1)N1CCCc2ccccc21	8%[46 µM]	nt	nt
COc1cc2c(cc1NS(=O)(=O)c1cccc(C#N)c1)n(C)c(=O)n2C	19%[46 µM]	nt	nt
CCc1n[n+](CC(=O)c2ccccc2)c(N)s1	7%[46 µM]	nt	nt
O=C(NC1CCCCC1)N1CCN(c2ncccn2)CC1	14%	2	-83*
SMILES	Lamin A splicing	IMPase inh	PNC inhibitor
Cc1ccc(S(=O)(=O)N2CCOCC2)cc1NC(=O)COC(=O)C1COc2ccccc2O1 (stereo not given)	-6%	nt	-7
Cc1ccc(CO/N=C\Cc2snc(Sc3ncc(C(F)(F)F)cc3Cl)c2C#N)cc1	6%	1	18
Cc1c(Cl)ccc2sc(N3CCN(C(=O)c4ccco4)CC3)nc12	7%[46 µM]	nt	nt
S=C(NCc1ccccc1)NC1CCCCC1	10%[46 µM]	nt	nt
CN(c1ccccc1C(=O)Nc1ccc2c(c1)OCCO2)S(C)(=O)=O	-7%	-14	289
CCOc1[nH]n(-c2ccccc2)c(=O)c1C=NCc1cccnc1	25%[9.22 µM]	nt	nt
O=C(Nc1ccc2oc(=O)ccc2c1)c1cc2ccccc2o1	-13%	29	-119*
COc1cccc(CN(C(=O)Cn2nnc(-c3ccccc3F)n2)C(C(=O)NC(C)(C)C)c2ccncc2)c1 (stereo not given)	-7%[46 µM]	nt	nt
Cc1ccc(NC(=O)CSc2nnc(-c3cc4occc4n3C)n2-c2ccccc2C)cc1F	-12%[46 µM]	nt	nt
CCOc1ccccc1NC(=O)CN(c1cc(C)cc(C)c1)S(=O)(=O)c1c(C)noc1C	-5%	4	31
O=C(c1ccccc1C(=O)N1CCN(c2ccccc2)CC1)N1CCN(c2ccccc2)CC1	-19%	5	-9
Cc1cccc(N2CCN(C(=O)C3CCN(c4nnc(-n5cccc5)s4)CC3)CC2C)c1 (stereo not given)	?	12	-112*
